Measured values taken from PubChem BioAssay AID624330 (Southern Research Specialized Biocontainment Screening …, 2012).
Hit rate of the full screen: of about 340,000 compounds, about 2,100 (0.62%) were called active.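 Rule for the calls: active = first-screen hits whose inhibition reached a set limit at any dose in the follow-up dose series; inconclusive = inhibition above the set first-screen limit but never retested; inactive = the rest.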 Not all results are given here. Measured potencies and affinities stand elsewhere.

Molecular target: Rac GTPase-activating protein 1 (Homo sapiens) (UniProt Q9H0H5)
Assay: blockers of MgcRacGAP-driven Rac1 GTP hydrolysis – biochemical, ADP Hunter fluorescence, primary and confirmatory, confirmation (AID 624330);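 note: fluorescence reports GDP produced by GAP-driven GTP hydrolysis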
Conditions: MgcRacGAP-stimulated Rac1 GTP hydrolysis, at 30 µM, active compounds read high, GST-tagged Rac1 F28L mutant substrate

Chain of Rac GTPase-activating protein 1 (Homo sapiens) (Q9H0H5 whole entry, looked up): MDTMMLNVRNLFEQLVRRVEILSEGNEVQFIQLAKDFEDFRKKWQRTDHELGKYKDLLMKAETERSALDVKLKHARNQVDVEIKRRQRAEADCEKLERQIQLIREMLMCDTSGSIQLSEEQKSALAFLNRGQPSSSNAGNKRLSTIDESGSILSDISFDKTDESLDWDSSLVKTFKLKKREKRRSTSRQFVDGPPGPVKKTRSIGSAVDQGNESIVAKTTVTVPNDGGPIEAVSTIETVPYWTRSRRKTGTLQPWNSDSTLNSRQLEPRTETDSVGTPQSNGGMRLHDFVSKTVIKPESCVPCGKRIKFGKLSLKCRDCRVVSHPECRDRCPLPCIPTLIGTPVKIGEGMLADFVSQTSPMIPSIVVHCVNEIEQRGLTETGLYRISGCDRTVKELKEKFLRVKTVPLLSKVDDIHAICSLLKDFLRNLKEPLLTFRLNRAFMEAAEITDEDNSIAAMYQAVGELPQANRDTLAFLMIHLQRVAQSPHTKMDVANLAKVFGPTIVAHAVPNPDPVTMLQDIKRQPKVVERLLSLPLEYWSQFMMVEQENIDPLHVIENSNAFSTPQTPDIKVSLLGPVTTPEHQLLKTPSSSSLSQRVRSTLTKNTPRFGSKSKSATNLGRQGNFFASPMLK

inhibition, inactive:
Cc1ccc(C(=O)N2CCN(c3ccc(N4CCOCC4)nn3)CC2)cc1C 5.24%
CCOC(=O)Nc1sc(C)c(C)c1C(=O)OCC -8.16%
CCOC(=O)c1c(NC(N)=O)sc(C)c1C 1.42%
O=c1[nH]c2ccccc2n2c(-c3ccncc3)nnc12 6.75%
O=c1[nH]c2ccccc2n2c(C(F)(F)F)nnc12 5.97%
CC(=O)c1ccc(NC(=O)c2ccc3nc(C)sc3c2)cc1 5.73%
COC(=O)c1ccc(NC(=O)c2ccc3nsnc3c2)cc1 2.71%
O=C(Nc1ccc(Cl)cc1)c1ccc2nsnc2c1 -0.42%
COC(=O)c1ccc(NC(=O)c2ccc3nc(C)sc3c2)cc1 -0.39%
O=C(/C=C/c1ccc(Cl)c(Cl)c1)NCCCn1ccnc1 7.08%
CN1c2ccc(Cl)cc2C(=O)NC1c1ccc([N+](=O)[O-])s1 (stereo not drawn) 11.4%
Cc1cccn2c(=O)c(C=NCc3ccccc3)c(NCCO)nc12 7.69%
C#CCOCCOCCOCCNc1nc(N2CCN(C(=O)C(Cc3cc4ccccc4[nH]3)n3cc(C(N)C(C)CC)nn3)CC2)nc(N2CCN(C(=O)C(Cc3cc4ccccc4[nH]3)n3cc(C(N)C(C)CC)nn3)CC2)n1 (stereo not drawn) 4.22%
C#CCOCCOCCOCCNc1nc(N2CCOCC2)nc(N2CCN(C(=O)[C@H](CCCCN)n3cc([C@@H](N)CC(C)C)nn3)CC2)n1 11.6%
C#CCOCCOCCOCCNc1nc(N2CCOCC2)nc(N2CCN(C(=O)[C@H](Cc3cc4ccccc4[nH]3)n3cc([C@@H](N)C(C)CC)nn3)CC2)n1 (stereo partly drawn) 13.4%
C#CCOCCOCCOCCNc1nc(N2CCN(C(=O)[C@H](CCCCN)n3cc([C@@H](N)CO)nn3)CC2)nc(N2CCN(C(=O)[C@H](CCCCN)n3cc([C@@H](N)CC(C)C)nn3)CC2)n1 19.8%
C#CCOCCOCCOCCNc1nc(N2CCN(C(=O)[C@H](CCCCN)n3cc(C(N)CC(C)C)nn3)CC2)nc(N2CCN(C(=O)[C@H](CCC(=O)O)n3cc(C(N)[C@H](C)CC)nn3)CC2)n1 (stereo partly drawn) 13.4%
C#CCOCCOCCOCCNc1nc(N2CCN(C(=O)[C@H]([C@@H](C)CC)n3cc([C@@H](N)CC(C)C)nn3)CC2)nc(N2CCN(C(=O)[C@H](CCCCN)n3cc([C@@H](N)C(C)CC)nn3)CC2)n1 (stereo partly drawn) 19.8%
CC(OC(=O)c1cc(=O)[nH]c2ccccc12)C(=O)N1C(C)CCCC1C (stereo not drawn) 3.29%
COc1ccccc1Nc1nnc(SCc2cc(=O)n3cc(C)ccc3n2)s1 10.9%
Cc1cc(C)n2nc(SCc3nc4ccccc4[nH]3)nc2n1 3.82%
C/C=C\C=C/C(=O)Nc1cccc(C2=NOC3(C2)C[C@@H](C(N)=O)N(C(=O)COc2ccc(Cl)cc2)C3)c1 (stereo partly drawn) 7.01%
O=C(c1sc2ccccc2c1Cl)N1CCN(c2ncccn2)CC1 5.52%
Cc1nc(Nc2nc(CSc3ccc(Cl)cc3)cc(=O)[nH]2)nc2ccccc12 4.96%
O=C(COC(=O)C1CC(=O)N(c2ccccc2)C1)c1ccccc1 (stereo not drawn) 4.11%
O=C(CCCN1C(=O)/C(=C/c2ccccc2Cl)SC1=S)NCCCN1CCOCC1 12.8%
O=C1C(=Cc2ccccc2O)SC(=S)N1CCCN1CCOCC1 14.5%
CCN(CC)C(=S)Nc1ccc2nc3n(c(=O)c2c1)CCCCC3 3.47%
O=C(O)c1ccccc1C(=O)Nc1ccccn1 3.57%
O=C(Nc1ccccn1)c1cc2ccccc2cc1O 6.04%
OCCSc1c(F)c(SCCO)c(SCCO)c(F)c1SCCO -1.8%
Cn1c(=O)[nH]c(=O)c2c1nc(NCCc1ccccc1)n2CC(O)COc1ccccc1 (stereo not drawn) 4.54%
CCOC(=O)C1(CCOC)CCN(C/C=C/c2ccccc2OC)CC1 5.1%
O=C(N/N=C/c1ccc(O)cc1O)c1ccncc1 31.7%
COc1cccc(/C=N/NC(=O)CNC(=O)c2cccnc2)c1O 5.08%
COc1cccc(/C=N/NC(=O)CNC(=O)c2cccs2)c1O 9.63%
O=C(CNC(=O)c1ccco1)N/N=C/c1ccccc1[N+](=O)[O-] 16.6%
COc1ccc(Br)cc1/C=N/NC(=O)CNC(=O)c1cccnc1 -12.5%
O=C(CNC(=O)c1ccncc1)N/N=C/c1cc(Br)ccc1O 3.51%
O=C(CNC(=O)c1ccco1)N/N=C/c1cc(Br)ccc1O 5.36%
O=C(CNC(=O)c1cccs1)N/N=C/c1ccccc1[N+](=O)[O-] 3.27%
O=C1OC(COc2ccc(Br)cc2)CN1c1ccccc1 (stereo not drawn) 0.77%
Cc1ccc(OCc2nnc(SC(C)C(=O)O)n2Cc2ccccc2)cc1 (stereo not drawn) -1.5%
O=C(COC(=O)[C@@H]1CC(O)CN1S(=O)(=O)c1ccc2c(c1)OCCO2)Nc1ccccc1F (stereo partly drawn) 1.86%
O=C(c1ccc(Cl)nc1)N1CCN(C/C=C/c2ccccc2)CC1 10.5%
O=C(CN1C(=O)NC2(CCc3ccccc32)C1=O)c1c[nH]c2ccccc12 (stereo not drawn) -3.1%
CN1CCN(C(c2cccc(Cl)c2)c2ccccc2Cl)CC1 (stereo not drawn) 7.6%
CC1(C)C(=O)N(c2ccccc2)C1c1ccccc1O (stereo not drawn) 3.93%
Cc1cccc(OCC(=O)NCC(=O)N/N=C/c2ccc(O)cc2O)c1 18.5%
Oc1ccc(/C=N/NC(=S)Nc2cccnc2)c(O)c1O -102%
O=C(CCCCCNC(=O)c1ccccc1)N/N=C/c1ccccc1O 3.53%
Oc1ccc(C=NNC(=S)Nc2cccnc2)nc1 7.4%
O=C(COc1ccccc1)NCC(=O)N/N=C/c1ccccc1 5.67%
O=C(CCCCCNC(=O)c1ccccc1)N/N=C/c1ccc(F)cc1 6.47%
FC(F)(F)c1cnc(COc2ccc(Cl)cc2Cl)c(Cl)c1 7.97%
COc1ccccc1-c1cc(C(=O)NCc2ccco2)no1 11.6%
CCN(C[C@H]1N[C@@](C)(C(=O)OC)[C@H]2C(=O)N(C)C(=O)[C@@H]12)C(=O)Nc1ccc(C(F)(F)F)cc1 4.98%
COCCn1c(SC(C(=O)Nc2cc(C)ccc2OC)c2ccccc2)nnc1-c1ccc(Cl)cc1 (stereo not drawn) 8.02%
CC(C)COP(=O)(OCC(C)C)C(O)c1ccc2c(c1)OCO2 (stereo not drawn) 2.18%
N#Cc1c(-c2ccccc2)ccn(Cc2ccc(Cl)cc2)c1=O 11.4%
COc1cc(CNC2CCCCC2OC)cc(OC)c1OC (stereo not drawn) 21.8%
COc1cc(CNC2CCCC2)cc(OC)c1 16.2%
Cc1ccc(C)c(N2CCN(C(=O)Cc3ccc(NC4=NC5CS(=O)(=O)CC5S4)cc3)CC2)c1 (stereo not drawn) 15.3%
O=C(CNc1ccc2c(c1)OCO2)N/N=C\c1cn(Cc2ccccc2)c2ccccc12 9.72%
O=C(CNc1ccccc1)N/N=C/c1ccc2c(c1)OCO2 1.14%
CCOC(=O)Cc1csc(SC(C)C(=O)NC2CCCCC2C)n1 (stereo not drawn) 10.4%
CC(=O)c1ccc(N2CCN(C(=O)c3noc4c3CSc3ccccc3-4)CC2)cc1 10.2%
COc1ccc(N2CCN(C(c3cccs3)C(C)NS(C)(=O)=O)CC2)cc1 (stereo not drawn) 27.8%
O=S(=O)(NCC(c1cccnc1)N1CCN(c2ccc(F)cc2)CC1)c1cccs1 (stereo not drawn) 5.99%
Fc1ccc(N2CCN(C(c3cccs3)c3nnnn3CCc3ccccc3)CC2)cc1 (stereo not drawn) -2.42%
O=S(=O)(NCC(c1cccnc1)N1CCN(c2ccccc2)CC1)c1cccs1 (stereo not drawn) 2.98%
CCS(=O)(=O)NC(C)C(c1cccs1)N1CCN(c2ccc(F)cc2)CC1 (stereo not drawn) 8.25%
c1ccc(Cn2nnnc2C(c2cccnc2)N2CCN(c3ccccc3)CC2)cc1 (stereo not drawn) 2.89%
COc1ccc(N2CCN(C(c3ccccc3)c3nnnn3Cc3ccc(F)cc3)CC2)cc1 (stereo not drawn) 19%
c1ccc(CCn2nnnc2C(c2cccs2)N2CCOCC2)cc1 (stereo not drawn) 6.38%
CC1CCCC(NC(=O)CN2C(=O)NC(C)(c3ccccc3)C2=O)C1C (stereo not drawn) 2.02%
O=C(N/N=C/c1ccoc1)c1ccc([N+](=O)[O-])cc1 3.91%
COc1cccc2cc(C(=O)N3CC(C)OC(C)C3)c(=O)oc12 (stereo not drawn) 5.05%
COC(=O)c1ccc(COC(=O)c2ccccc2OC)cc1 -1.87%
COc1ccc(C(=O)NNC(=O)c2ccccc2[N+](=O)[O-])cc1Br 2.78%
COc1ccc([C@H]2CC(=O)C=C(c3cccc(F)c3OC)C2)cc1 9.17%
Cc1ccc(C(=O)N2CCN(Cc3ccc4c(c3)OCO4)CC2)o1 3.03%
O=C(c1cccc(F)c1)N1CCN(c2ccc([N+](=O)[O-])c(N3CCOCC3)c2)CC1 9.81%
CN1C(=O)CSC1=S 6.82%
O=c1[nH]nc(CNc2cccc(C(F)(F)F)c2)c2ccccc12 7.15%
COc1ccc(OC)c(C(c2c(C)[nH][nH]c2=O)c2c(C)[nH][nH]c2=O)c1 12.8%
O=c1c(Cl)c(N2CCN(c3ccc(F)cc3)CC2)cnn1C12CC3CC(CC(C3)C1)C2 -5.26%
N#Cc1nnn2c1nc(N)c1c(F)cccc12 2.66%
